Source: PubChem
A selection: hits, their analogues and other compounds. The true share with any hit is near 3.8%.
HepG2 tox-1: HepG2 cytotoxicity, counter-screen for TGF-b inhibitors. Potency, µM (highest dose often 46.1 µM), actives largely listed as cytotoxic. hit rate 0.76% among 410,000. AID 588856. HepG2 CAGA-GFP viability, ATP luminescence, 18 h
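HepG2 CAGA-GFP cells (1000/well, DMEM with 1% FBS) received compound, then TGF-beta at 500 pg/mL final, and were incubated 18 hours at 37 degrees C. Viability was read by CellTiter-Glo luminescence. Media-only wells were set as complete cell-killing and DMSO as no toxicity.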
Nrf2 block: inhibitors of Nrf2 signaling | A549 ARE-Fluc reporter, luciferase luminescence, 18-24 h | Potency, µM (top dose mostly 46 µM), most hits filed as inhibitors | AID 504444 | hit rate 2.1% among 360,000; further: nearly all actives have a fitted effect of over 60% in size
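A549 ARE_Fluc cells, 5000/well, 5% FBS OPTI-MEM; compounds in dose-response, 18-24 h at 37 °C/5% CO2; CellTiter-Fluor viability read (Ex 405/Em 525), then BugLite luciferase luminescence = Nrf2 activity.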
S2 tox: cell viability loss in ATXN counter-screen; S2 cells (HEK-293 line with an ATXN2-luciferase reporter) viability, CellTiter-Fluor protease fluorescence, 24 h; Potency, µM (highest dose often 56.7 µM), most hits filed as cytotoxic; hit rate 0.49% among 400,000; further: nearly all actives have a fitted effect of over 40% in size
ATXN2 expr inh: ATXN2 expression inhibition; Potency, µM (doses to about 57 µM), usual class: inhibitors; hit rate 0.72% among 360,000; AID 1745845; HEK-293 ATXN2-luciferase reporter, luminescence, 24 h; further: nearly all actives have a fitted effect of over 55% in size
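qHTS (up to 57 uM final) was run with 24 h compound exposure of reporter cells at 37 °C. Each well was multiplexed: SteadyGlo luminescence measured ATXN2-luciferase expression after a fluorogenic Gly-Phe-AFC viability readout (25 uM final).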
TGFb SMAD3 inh: blocks TGF-b signaling; HepG2 CAGA-GFP TGF-b/SMAD3 reporter, GFP fluorescence, 18 h; TGF-beta stimulated, 500 pg/mL final; Potency, µM (highest dose often 46.1 µM), actives largely listed as inhibitors; hit rate 1.2% among 410,000; AID 588855; further: nearly all actives have a fitted effect of over 65% in size
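Read-out: total well GFP (ex488/em500-530) summed from mean per-cell fluorescence. Cells: HEPG2 CAGA-GFP, 1% FBS DMEM, 18 h at 37 degrees C with 500 pg/mL final TGF-beta. Unstimulated wells served as the full-inhibition control; stimulated DMSO wells = 0%.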
A549 tox: counter-screen for Nrf2 inhibitors: cytotoxicity in A549 cells; A549 ARE-Fluc cells, CellTiter-Fluor viability, 18-24 h; Potency, µM (titrated, usually from 46 µM), actives largely listed as inhibitors; AID 504648; hit rate 0.16% among 390,000
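A549 ARE_Fluc cells in 5% FBS OPTI-MEM were exposed to compounds in concentration-response for 18-24 h at 37 deg C. Viability was read by CellTiter-Fluor fluorescence (Ex 405/Em 525) after 30 min, before the luciferase read.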
TGFb CAGA inh: confirmation of TGF-b signaling inhibitors in HepG2 reporter cells; shares compounds with TGFb SMAD3 inh; HepG2 CAGA-GFP TGF-b reporter, GFP fluorescence, 18 h; cells stimulated with TGF-beta, 500 pg/mL; Potency, µM (highest dose often 46.1 µM), hits mostly inhibitors; hit rate 63% among 1,600; further: nearly all actives have a fitted effect of over 65% in size
HepG2 tox-2: HepG2 cytotoxicity, TGF-b inhibitor counterscreen. Potency, µM (titrated, usually from 46.1 µM), usual class: inhibitors. HepG2 CAGA-GFP viability, ATP luminescence, 18 h; cells stimulated with TGF-beta, 500 pg/mL. shares compounds with TGFb SMAD3 inh. hit rate 27% among 1,600; further: nearly all actives have a fitted effect of over 70% in size
TGFb CCL64 inh: blocks TGF-b signaling in CCL64 reporter cells | hit rate 41% among 1,600 | CCL64 CAGA-GFP reporter, TGF-b stimulated, GFP fluorescence, 18 h | Potency, µM (titrated, usually from 46.1 µM), actives largely listed as inhibitors | AID 720536 | shares compounds with TGFb SMAD3 inh; further: nearly all actives have a fitted effect of over 65% in size
COP TGFb inh: TGF-b inhibition validated with COP promoter. Potency, µM (titrated, usually from 46.1 µM), actives largely listed as inhibitors. HepG2 COP-GFP TGF-b reporter, GFP fluorescence, 18 h; cells stimulated by added recombinant TGF-beta. AID 720537. hit rate 3% among 1,600. shares compounds with TGFb SMAD3 inh; further: nearly all actives have a fitted effect of over 70% in size
A number is an active result; i = inactive; ? = inconclusive; nt = no result shown; [ ] = remark or other dose. The call rests on the fitted dose curve; in most records, active means well fitted curve in the direction sought with a large enough effect; inconclusive means small, poorly fitted or top-dose-only effect, or another doubt; inactive means no such curve, though single readings can be large; an effect the other way counts as inactive or inconclusive.

SMILES | HepG2 tox-1 | Nrf2 block | S2 tox | ATXN2 expr inh | TGFb SMAD3 inh | A549 tox | TGFb CAGA inh | HepG2 tox-2 | TGFb CCL64 inh | COP TGFb inh
Cc1cc(S(=O)(=O)N2CCN(CC(=O)NCCc3cccs3)CC2)ccc1Br | i | i | i | i | 11µM | i | ? | i | i | i
COc1cc(S(=O)(=O)N2CCN(C(=O)c3ccccc3)CC2)c(OC)cc1Br | i | i | i | nt | i | i | nt | nt | nt | nt
COc1ccc(CNC(=O)c2cccc(-c3ccc(C)c4ccccc34)n2)cc1 | i | i | i | i | 20µM | i | ? | ? | ? | i
O=C(Nc1cccc(Cl)c1)Nc1nnc(-c2ccncc2)s1 | i | ? | nt | ? | 7.9µM | ? | 10µM | ? | 6.5µM | i
CC(=O)NC1CCCc2c1cnn2-c1ccc(C(C)(C)C)cc1 (stereo not given) | i | i | i | i | i | i | nt | nt | nt | nt
CC1C(=O)N(Cc2cn(CCC3OCCCO3)nn2)CCS(=O)(=O)N1Cc1ccc(-c2ccc(Cl)cc2)cc1 (stereo not given) | i | nt | 28µM | 18µM | 13µM | nt | ? | ? | ? | i
Cc1ccc(NC(=O)c2cc(C(=O)c3cc(Cl)ccc3O)cn(-c3ccc(C)cc3)c2=O)cc1 | i | i | i | i | 7.9µM | i | ? | ? | ? | i
O=C(CCC(=O)N1CCN(S(=O)(=O)c2ccc3ccccc3c2)CC1)Nc1cc(Cl)cc(Cl)c1 | i | ? | i | nt | 7.1µM | i | ? | i | i | i
COCCNC(=S)N(C)[C@H]1C[C@H]2c3cc(-c4ccccc4)ccc3CCN2C(=O)[C@H]1[C@H](C)O | i | nt | ? | i | i | nt | nt | nt | nt | nt
CCOC(=O)Nc1nc(-c2ccccc2)c(C(=O)c2ccc(Cl)cc2)s1 | i | i | ? | i | 8.9µM | ? | 7.3µM | i | 9.2µM | i
CSc1ccccc1NC(=O)C(C)N(C)CC(=O)N1CCN(Cc2ccccc2)CC1 (stereo not given) | i | i | i | i | ? | i | ? | i | i | i
COc1cc(C2c3cc4c(cc3OC(NCCc3ccccc3)C2C)OCO4)cc(OC)c1OC (stereo not given) | i | i | i | i | ? | ? | ? | i | 16µM | i
CCCCC1Cc2[nH]c(=S)[nH]c(=O)c2C(c2ccc(Cl)cc2)O1 (stereo not given) | i | nt | i | i | i | nt | nt | nt | nt | nt
CC(C)(C)c1ccc(C(=O)CCC(=O)OCC(=O)NCCc2ccc(S(N)(=O)=O)cc2)cc1 | i | i | i | i | i | i | nt | nt | nt | nt
CC(C)(C)c1cc(C(c2cccnc2)N2CCN(CCO)CC2)cc(C(C)(C)C)c1O (stereo not given) | 12.6µM | i | nt | ? | 7.94µM | ? | 5.17µM | 14.6µM | 4.61µM | ?
CN(C)CC(C(=O)c1ccccc1)c1ccccc1 (stereo not given) | 8.9µM | i | nt | 22µM | 4µM | i | 5.2µM | 10µM | 3.3µM | ?
O=C(NC1=NCCS1)c1cccc(S(=O)(=O)N2CCOCC2)c1 | i | i | i | i | i | i | nt | nt | nt | nt
COc1ccccc1NC(=O)c1ccc([N+](=O)[O-])o1 | 13µM | i | i | i | 2.8µM | i | ? | ? | ? | i
CCCN(CCC)CCCNC(=O)c1cnn(-c2ccc(F)cc2)c1-n1cccc1 | i | ? | i | i | i | i | nt | nt | nt | nt
CCOc1ccc(NS(=O)(=O)c2cccs2)cc1S(=O)(=O)N1CCCC1 | i | nt | i | nt | i | nt | nt | nt | nt | nt
Cc1ccc2c(c1)N(C)/C(=C/c1cccc[n+]1CCO)S2 | i | i | i | i | i | i | nt | nt | nt | nt
CN1CCN(C(=O)C2=C[C@H](c3csc4ccccc34)C[C@H](OCc3ccc(CO)cc3)O2)CC1 | i | i | ? | i | i | i | nt | nt | nt | nt
C=C1C=C(C(F)F)n2ncc(C(=O)NC(C)CC)c2N1 (stereo not given) | i | nt | nt | nt | i | nt | nt | nt | nt | nt
CCc1ccccc1NC(=S)/N=C(\N)Nc1nc(C)c2cc(C)ccc2n1 | i | i | ? | i | ? | i | 4.1µM | i | ? | i
COc1cc2c(cc1NC(=O)CSc1ccccc1)oc1ccccc12 | i | i | i | i | i | i | nt | nt | nt | nt
SMILES | HepG2 tox-1 | Nrf2 block | S2 tox | ATXN2 expr inh | TGFb SMAD3 inh | A549 tox | TGFb CAGA inh | HepG2 tox-2 | TGFb CCL64 inh | COP TGFb inh
COc1ccc(C)cc1S(=O)(=O)N(CC(=O)NCc1ccc(Cl)cc1)Cc1ccccc1 | i | ? | i | i | 12.6µM | ? | ? | ? | ? | i
C[C@]12c3[nH]c4ccc(Cl)cc4c3CCN1C(=O)[C@@H](CC(=O)NCc1cccc(C(F)(F)F)c1)C[C@@H]2C(=O)N1CCOCC1 | i | ? | nt | ? | 10µM | i | 16.4µM | i | 14.6µM | i
COc1cc(/C=N/n2c(SC)nnc(C(C)(C)C)c2=O)ccc1O | i | i | i | i | 3.16µM | i | ? | i | i | i
FC(F)(F)c1cccc(-c2nc3nc(Cl)c(Cl)nc3[nH]2)c1 | i | ? | i | nt | 2.2µM | ? | 6.5µM | 6.5µM | 5.2µM | i
Cc1ccc(C)c(NC(=O)CN2CCSc3ccc(S(=O)(=O)N4CCCC4)cc32)c1 | i | nt | ? | i | i | i | nt | nt | nt | nt
CC(C)(C)NC(=O)NC(=O)COC(=O)c1cccc(NS(=O)(=O)c2ccc(F)c(F)c2)c1 | i | ? | i | i | i | i | nt | nt | nt | nt
CC(C(=O)N1CCc2ccccc21)N1CCN(c2cccc(C(F)(F)F)c2)CC1 (stereo not given) | i | ? | i | i | 7.1µM | i | ? | i | ? | i
COc1ccc(CCNC(=O)CSCc2nc(-c3ccc(OC)c(OC)c3)oc2C)cc1OC | i | ? | nt | nt | i | i | nt | nt | nt | nt
CCC(C)Sc1cccc(-c2nc3cc(C)ccn3c2NC2CCCCC2)c1 (stereo not given) | i | ? | ? | ? | 11.2µM | ? | ? | ? | 18.4µM | i
CCCC(=O)N1CCN(c2ccc(NC(=O)c3ccc([N+](=O)[O-])o3)cc2Cl)CC1 | 11.2µM | 16.4µM | i | ? | 5.62µM | ? | 3.66µM | 13µM | 23.1µM | ?
Cc1ccc(Cc2c(-c3ccccc3)nc3c(Cl)cc(C(F)(F)F)cn23)cc1 | i | nt | i | i | i | nt | nt | nt | nt | nt
